# The full ranking holds about 33,000 sequences; the median of “E-score (-0.5 to 0.5)” is about -0.016, and the highest 2% start at about 0.32. The sample as a whole holds a higher share of the highest values than the screen did.
# Target: T1, Stp1 (UniProt B3LFK1)
# T1 sequence: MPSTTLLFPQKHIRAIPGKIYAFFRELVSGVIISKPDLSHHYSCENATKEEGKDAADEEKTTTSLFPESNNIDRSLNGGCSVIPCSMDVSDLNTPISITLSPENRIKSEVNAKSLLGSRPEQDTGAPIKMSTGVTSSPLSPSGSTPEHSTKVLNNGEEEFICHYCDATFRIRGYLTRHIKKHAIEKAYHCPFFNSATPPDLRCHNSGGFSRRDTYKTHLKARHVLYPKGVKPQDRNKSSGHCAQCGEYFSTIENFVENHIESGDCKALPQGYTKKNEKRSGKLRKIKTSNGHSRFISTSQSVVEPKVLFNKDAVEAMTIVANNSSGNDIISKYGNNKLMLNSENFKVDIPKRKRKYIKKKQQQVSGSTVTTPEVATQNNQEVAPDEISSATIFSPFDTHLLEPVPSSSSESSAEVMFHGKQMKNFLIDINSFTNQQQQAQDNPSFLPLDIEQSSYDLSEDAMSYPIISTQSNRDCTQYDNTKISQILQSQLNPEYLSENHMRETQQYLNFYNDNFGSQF
# Assay: PBM E-score (8-mer binding enrichment) (E-score (-0.5 to 0.5)); higher = stronger / more preferred TF binding
# Settings: protein concentration: 200 nM; construct: GST-full length
# Protocol: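 Universal 'all 10-mer' protein binding microarrays (Agilent AMADID 015681) probed with GST-tagged S. cerevisiae TFs (full-length or DBD) made by in vitro transcription/translation (PURExpress), about 100-200 nM. Bound TF was detected with fluorescent anti-GST. Each ungapped 8-mer (which stands for itself and its reverse complement) is scored by the PBM enrichment score (E-score), a modified Wilcoxon-Mann-Whitney statistic from -0.5 to +0.5, computed with the Universal PBM Analysis Suite. Scale: above 0.35 generally sequence-specific binding.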
row,Sequence,PBM E-score
1,CGTGCCCC,0.0449
2,GTAGGTCA,-0.249
3,GCATGGCA,0.375
4,GGGCATTA,0.139
5,CAGCATCA,0.0143
6,CACGGCTA,0.415
7,CACGCATC,0.0489
8,GCAACTAA,0.263
9,ATCAGGTC,-0.114
10,AGATGCCG,0.397
11,AAGGCAGT,0.103
12,AAAACGCC,0.386
13,CGAGCCTA,-0.0212
14,TGCACCAA,-0.0793
15,CTTCAGAC,-0.00198
16,AAAGCCGA,-0.0141
17,ACAGCCGC,0.25
18,AACACCCG,0.151
19,GGGGCAGA,-0.0961
20,GAGTGCGA,-0.046
21,CGCAAAGC,0.126
22,ATTCGCCA,0.0506
23,CGTGCAAC,0.138
24,CTGCACGA,-0.152
25,ACACGCCG,0.351
26,AGGCGGCC,0.147

row,Sequence,PBM E-score
1,CCACACGA,-0.105
2,CGCCGTAG,0.465
3,CAACGGCA,0.402
4,CAAGTAAC,0.0497
5,GAGCCGCA,0.448
6,ACTCGCTG,0.0353
7,CTACCTCA,-0.152
8,TAGATCAA,-0.00316
9,GATGCGCC,0.194
10,CCGCGGGC,0.215
11,ACATTCAC,-0.0143
12,CACGGGGG,-0.208
13,AGGCCTTC,-0.188
14,AAGTAAGG,-0.0479
15,GTGGTCTA,-0.307
16,CATTCGAC,-0.0891
17,AGCACGGC,0.451
18,AGCTTCAC,-0.221
19,CGTACGCC,0.233
20,GCTGTTGA,0.169
21,ACCTACAT,-0.177
22,TCGCCTCA,0.281
23,GGCAAAAA,0.388
24,CTTAAATC,0.0764
25,CAACGGGG,-0.104
26,ATTCGCCC,-0.0713

row,Sequence,PBM E-score
1,CGTGCCTA,0.184
2,AAACGGCT,0.376
3,GCGGCATA,0.435
4,CCGCGTCC,0.296
5,ATCCTGCA,-0.159
6,ATACGCCG,0.381
7,CAGAGCCG,0.338
8,AAATGCCC,-0.108
9,AGGGCACA,0.334
10,ACCGTATA,-0.0953
11,GCCTCACA,0.263
12,GACGCGGC,0.466
13,CCGCCGCG,0.437
14,ATGGCGAC,0.0528
15,CACTGCCA,0.0847
16,GACGTGCC,0.238
17,GCGGCCAA,0.161
18,CGCCTTTC,0.354
19,AGCCTTGG,-0.138
20,GGCCGTGA,0.126
21,ACGGCGCT,0.481
22,ACCCTAGA,-0.227
23,AGGCTTGC,-0.31
24,AAAAGCCG,0.326
25,TACTGCGA,-0.159
26,ACCGGCGG,0.0942

row,Sequence,PBM E-score
1,CGCGCAAA,0.198
2,GAAGTATA,0.169
3,CAAAAGCC,0.121
4,CCGGCACG,0.27
5,ATGACCAA,-0.0118
6,AAGGCTCT,0.21
7,CAGGCGTC,-0.00022
8,CAGCTAAG,-0.153
9,CTAGACGA,0.105
10,CAAGCCCA,-0.0787
11,GGCTGACA,0.0532
12,GGCACGAA,0.389
13,AATGCACT,0.109
14,CTCGGGGC,-0.163
15,CGGATAGA,0.228
16,ATCGGCTC,0.136
17,CCGTATGA,0.337
18,TGCAGGCA,-0.105
19,CTACGGAA,0.0958
20,AGGCGGCA,0.369
21,ATACCGCC,0.1
22,ACGGCTAT,0.349
23,CCACCCAC,0.0467
24,ATTCCTAC,0.0636
25,CGATAAGA,0.0597
26,TAGCACCA,-0.0587

row,Sequence,PBM E-score
1,GTACACGA,0.136
2,CGGCGGAA,0.328
3,AACGGCGA,0.452
4,ATCCGTAC,0.28
5,CCTTTTGC,0.214
6,CGGCTCCC,0.187
7,GCGCCTAC,0.35
8,CCTACGGA,-0.13
9,CCGGCTCC,-0.129
10,TCCGCAGA,-0.0849
11,ATTACGGC,0.341
12,GCTAAAGA,0.0376
13,CCCGGCTA,-0.148
14,GAGCCGAA,0.232
15,CCAAACTA,-0.0843
16,AACAAATT,0.232
17,AGACACGA,-0.124
18,AGAGCCGC,0.44
19,GTCGCGGA,-0.0678
20,AGCCGCCC,0.11
21,CGCCTTAC,0.405
22,AGCCGGCA,0.0341
23,ATGCCACG,0.275
24,CTGCCAGC,-0.204
25,ATAGCGCG,0.136
26,CTAGCCGA,-0.0941

row,Sequence,PBM E-score
1,GAAGCGTC,-0.0144
2,AGAGCTTG,-0.106
3,CTAACGGC,0.313
4,ACCGTACA,0.117
5,ATCGGCAC,0.297
6,ATGCGGCG,0.485
7,CGGCCAGC,-0.206
8,ACGGTGCA,-0.00717
9,CGCACTCC,-0.172
10,CCAGCCGC,0.125
11,AACGCCTT,0.328
12,ATACTCGC,-0.0916
13,ACAAGATG,-0.052
14,CGTGTGGA,0.016
15,ACGTACGC,-0.023
16,CGATAGGC,0.135
17,ACCCGAGA,-0.282
18,CAATACGA,0.143
19,AATCGCCC,0.0762
20,CAACGCAC,0.0556
21,GTCGGCTA,-0.0709
22,AGGCACCC,-0.00944
23,CAGCCTTC,-0.091
24,AGTGCCTG,-0.0958
25,TCGGCTCA,-0.0668
26,CACCGTAG,-0.0209

row,Sequence,PBM E-score
1,ACGCGCTC,0.105
2,CGGCTCAC,0.213
3,AGCATCGA,-0.0592
4,GATCCTAA,-0.164
5,AGGTAGCG,-0.105
6,ACCGCTTA,-0.238
7,CGCGGTAG,0.0224
8,GCCTCTCC,0.0401
9,ACGAGGCT,0.323
10,AAAGCGGC,0.366
11,CACCACGA,-0.0238
12,AACGGGGC,0.186
13,GGCACCAA,0.393
14,AACGGCGC,0.477
15,CACGCCTC,0.205
16,AGGCCTCC,-0.164
17,ACACGGCC,0.344
18,AGTCTGGC,-0.207
19,CGCAGTTA,0.0737
20,ACCTATCG,0.0549
